Columns and labels:
Test in all cases: PBM binding z-score (relative to random genomic background probes); higher = stronger binding; sequences stand for … in GC…GCGATTGACAGCGTAGAATGAAGG
[1] = system: RARb homodimer (NR concentration 270 nM)
In short: (§1)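 On custom Agilent 4×180K arrays, double-stranded probes with 34-nt variable regions carried direct-repeat seeds, single-nucleotide variants, half-site ablations or random human genomic background. Ligand-free nuclear receptor dimers were applied for 1 h, and binding was read with antibodies against each partner (one per run). Binding z-scores come from regression-normalized fluorescence, with the random background probes as reference.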

[2] = system: RARg:RXRa (NR concentration 270 nM, RXRa partner concentration 90 nM)
In short: as §1

[3] = system: RARg homodimer (NR concentration 270 nM)
In short: as §1

[4] = system: RXRa DBDmut IVT, anti-RXR (DBD mutation: RXRa K156A/R161A, NR concentration 90 nM)
In short: as §1

[5] = system: RXRa homodimer (NR concentration 180 nM)
In short: as §1

[6] = system: THRa:RXRa (NR concentration 90 nM, RXRa partner concentration 90 nM)
In short: as §1

[7] = system: THRa homodimer (NR concentration 90 nM)
In short: as §1

[8] = system: VDR homodimer (NR concentration 270 nM)
In short: as §1

Row | Sequence | PBM binding z-score [1] | PBM binding z-score [2] | PBM binding z-score [3] | PBM binding z-score [4] | PBM binding z-score [5] | PBM binding z-score [6] | PBM binding z-score [7] | PBM binding z-score [8]
1 | CCTACTGGGCCATTCAGACGTCATTGATCATATG | -0.514 | -0.25 | 0.169 | -0.119 | -0.341 | -0.533 | -0.741 | -0.378
2 | GCTAGTTGGTCAGTAAAAGGTTACACACCGGTCG | 2.7 | 2.11 | 1.34 | 0.00211 | 1.59 | 1.42 | 0.424 | 0.234
3 | CCGACTGGGCCAAAGGTCATTGATTCCAATGCTC | 4.58 | 5.54 | 4.4 | 1.57 | 5.7 | 3.21 | 0.644 | 2.4
4 | TCTCGGCGGACACGAAAGGTCAGAGCTCGACATC | 4.12 | 4.12 | 4.06 | 0.462 | 3.66 | 2.55 | 0.2 | 0.543
5 | ACAGACAGGGGAGTGAAGGTAACTCAGCTGGACG | 0.179 | -0.128 | 0.208 | -0.277 | 0.0403 | 0.674 | 0.101 | -0.467
6 | CCTCGGAGGACAACAGGCGGTCAGAGCTGCCAGA | 1.43 | 1.07 | 1.63 | -0.164 | -0.341 | 0.64 | -0.125 | -0.0839
7 | AGAATTAGGTTACCAAAGATCAGGGAAACGCTTG | 0.444 | 0.812 | 0.884 | 0.172 | 0.88 | 1.12 | 0.308 | -0.053
8 | CGAACCAGGTCATCCAGGACAGTGAATACATTGA | 3.03 | 4.28 | 4.8 | 2.81 | 3.95 | 4.15 | 2.93 | 2.75
9 | CAAACTAGGTCACAGAGGTCAATGTCCGTGCGTA | 5.68 | 6.89 | 7.2 | 3.06 | 6.85 | 4.66 | 2.96 | 6.33
10 | CCTTACGGGTCAAGGTTATAGCACGGGTGGTACG | 3.41 | 5 | 5.02 | 0.875 | 5.55 | 3.02 | 0.771 | 1.46
11 | CCTTACGGCTCACGAGGTTATAGCACGACGAGCG | 0.414 | 0.351 | 0.335 | 0.229 | 0.925 | 1.39 | 0.522 | 0.564
12 | CCTAGCTGGCCAATCTGGGTCACTCAAGGCTTGA | 1.72 | 0.659 | 0.818 | -0.0999 | 0.716 | 2.69 | 0.234 | -0.441
13 | AATACAGGGTCATCGTAGGCCAGGGTACGCACAG | 3.72 | 5.54 | 5.21 | 3.32 | 6.38 | 4.57 | 1.69 | 3.9
14 | TCATATTGGTAAAGGTGAAAGTCGAACGATATGA | 1.33 | 1.28 | 0.994 | 0.405 | 1.79 | 1.08 | -0.164 | -0.179
15 | CCTCGGATGACAACAGGAGGTCAGAGCTGCCAGA | 3 | 2.24 | 1.91 | -0.48 | 2.01 | 1.92 | 0.407 | 0.749
16 | ACTAGTTGGTCAGCTGAGGTCATACACAATTCGG | 3.89 | 3.68 | 3.38 | 1.89 | 3.86 | 4.94 | 4.75 | 4.31
17 | GCTATTAGTCGAAAGGGCAACCGAATGATTCTCG | 2.08 | 1.09 | 1.5 | 0.643 | 0.86 | 0.548 | -0.36 | 0.289
18 | TCTTGTAGAGCAAAGGTTAAGAAAGCCGAAGCCT | 1.17 | 1.43 | 0.586 | -0.181 | 2.6 | 1.06 | -1.14 | -0.734
19 | TCCTATAGGTAAAGGTGAAAGTCGAACGATATGA | 1.42 | 1.47 | 1.3 | 0.809 | 1.98 | 1.26 | -0.248 | 0.13
20 | TCATATAGGTAAAGGTGAAAGTCGAACGATATGA | 1.71 | 1.65 | 1.43 | 0.845 | 2.33 | 1.38 | -0.106 | 0.236
21 | TCTTGTAGAGCAATAGAGGTTAAGAAAGTGCGCT | 0.76 | 0.413 | 0.158 | -0.107 | 0.858 | 1.76 | -1.07 | -0.332
22 | ACTAGTTGGTCAGCTTAGGTCACACACAATTCGG | 3.68 | 2.59 | 3.19 | 0.83 | 1.69 | 4.33 | 3.55 | 0.863
23 | ATCTCTAGGTAAAAGTACAGTGAATCCCGAGGAT | -0.337 | 0.567 | 0.702 | -0.00884 | 0.199 | 0.284 | 0.0784 | 0.123
24 | GCGGCTGGGGCATCAGCAGGTTACCATAACTTAA | 1.16 | 0.705 | 0.632 | -0.632 | 0.166 | 1.01 | -0.483 | -0.207
25 | TCTAGCAGGCCAGAGGGTAACTCAAGAGGTACGG | 0.228 | 0.127 | 0.174 | -0.0485 | 0.497 | -0.104 | -0.765 | -0.49
26 | TCTAGTTGGTCAATGGTCACACACTCGAAATGCG | 1.54 | 1.02 | 1.31 | 1.16 | 0.996 | 0.262 | 0.437 | 0.178
27 | GCTCGGAGGACGAGGTCAGAGCTTTGTCCGTAGA | 2.89 | 3.06 | 2.84 | 0.606 | 3.19 | 3.09 | 1.51 | 1.26
28 | TCTAGTAGGTTACCAATGGGGCATTCAGCTTTCT | 0.934 | 1.47 | 0.705 | 1.13 | 0.88 | 0.163 | -0.277 | 0.254
29 | CCGACTGGGGCAGAAAGGTTACCTTACCATCCGG | 1.97 | 1.25 | 0.987 | -0.233 | 1.28 | 1.39 | 0.772 | -0.247

From the supplement of paper PMC6555819
